TDP1 cell CPT: DT40-hTDP1 cell growth loss with CPT; chicken DT40 Tdp1-/-;hTDP1 cells + 20 nM CPT, ATP luminescence, 48 h; hit rate 12% among 420,000; Potency, µM (series often up to 46.2 µM), hits mostly inhibitors; further: nearly all actives have a fitted effect of over 55% in size
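Cell growth measured by CellTiter-Glo luminescence after a minimum 48 h, 37 C compound exposure with 20 nM CPT in Tdp1-knockout DT40 cells stably expressing hTDP1, seeded 400/well; qHTS titration format.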
IL1B secr inh: inhibitors of inflammasome signaling (IL-1 beta secretion); THP-1 LPS/ATP IL-1B secretion, AlphaLISA, 16 h; active compounds read low; activity change, % at 57.5 µM; hit rate 4.7% among 360,000; AID 743279; in the data active means activity change below about -50%; inconclusive means mostly about -30% to -49%
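Secreted IL-1B measured by AlphaLISA bead assay after 16 h compound exposure of THP-1 cells; compounds (final up to 57.5 uM) added 1 h before LPS (250 ng/mL) and ATP (1.25 mM) stimulation; lower signal means less secretion.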
TGFb inhibitor: blocks TGF-b signaling. HepG2 CAGA-GFP TGF-b/SMAD3 reporter, GFP fluorescence, 18 h; TGF-beta stimulated, 500 pg/mL final. Potency, µM (highest dose often 46.1 µM), usual class: inhibitors. hit rate 1.2% among 410,000. AID 588855; further: nearly all actives have a fitted effect of over 65% in size
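HEPG2 CAGA-GFP cells (1000/well, DMEM with 1% FBS) were pre-incubated 2 h at 37 degrees C, given compound by pin tool, then stimulated with TGF-beta at 500 pg/mL final for 18 h before per-cell GFP fluorescence imaging.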
S-ASM inh: inhibitors of human secretory acid sphingomyelinase; hit rate 0.006% among 340,000; placental ASM, HMU-PC fluorogenic substrate, 60 min; Potency, µM (highest dose often 57.5 µM), usual class: inhibitors
Target sequence (P17405 47-631 limits assumed): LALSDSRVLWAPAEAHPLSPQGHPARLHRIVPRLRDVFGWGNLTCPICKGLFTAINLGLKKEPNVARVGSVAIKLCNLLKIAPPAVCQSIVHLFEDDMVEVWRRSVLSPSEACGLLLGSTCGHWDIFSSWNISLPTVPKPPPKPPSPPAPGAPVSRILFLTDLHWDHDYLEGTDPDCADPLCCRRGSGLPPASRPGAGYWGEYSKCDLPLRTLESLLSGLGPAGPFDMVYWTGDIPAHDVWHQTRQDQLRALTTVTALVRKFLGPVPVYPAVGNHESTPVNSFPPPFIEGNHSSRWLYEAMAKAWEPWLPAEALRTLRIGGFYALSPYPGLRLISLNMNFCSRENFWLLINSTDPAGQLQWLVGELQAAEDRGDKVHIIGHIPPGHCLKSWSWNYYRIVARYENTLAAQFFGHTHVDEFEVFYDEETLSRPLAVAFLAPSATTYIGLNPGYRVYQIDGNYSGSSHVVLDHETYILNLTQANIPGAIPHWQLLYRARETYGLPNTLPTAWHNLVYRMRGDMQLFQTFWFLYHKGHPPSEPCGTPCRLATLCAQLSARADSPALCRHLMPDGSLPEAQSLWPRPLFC
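qHTS format. ASM enzyme prepared from human placenta hydrolyses the fluorogenic substrate HMU-PC0 (9 uM final) over 60 min at 37 °C after a 10 min compound preincubation.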
TDP1 cell noCPT: qHTS for Inhibitors of human tyrosyl-DNA phosphodiesterase 1 (TDP1): qHTS in cells in absence of CPT | DT40 Tdp1-/- hTDP1 cells, no CPT, ATP luminescence, 48 h | Potency, µM (series often up to 46.2 µM), hits mostly inhibitors | hit rate 15% among 420,000; further: nearly all actives have a fitted effect of over 55% in size
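No-CPT arm: Tdp1-/-;hTDP1 DT40 cells (400/well) plus compounds, incubated ≥48 hr at 37 °C. Readout CellTiter-Glo luminescence.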
HepG2 viability: kills HepG2 cells in TGF-b inhibitor counter-screen. HepG2 CAGA-GFP viability, ATP luminescence, 18 h. Potency, µM (doses to about 46.1 µM), usual class: cytotoxic. hit rate 0.76% among 410,000
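CellTiter-Glo luminescence gave cytotoxicity after 18 hours at 37 degrees C. The cells were HepG2 CAGA-GFP in 1% FBS DMEM, stimulated with 500 pg/mL TGF-beta after compound addition. %Activity was normalised to no-cell wells (complete cell-killing) and DMSO (no toxicity), and curves were fitted and classified.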
Of the large screens only hits and unclear results are named; the others gave an inactive call; ! = not active in a repeat. Only some compounds are listed: those with a hit (about 19% of all), similar ones and a draw of the others. Unless noted, the call rests on the fitted dose curve; in most records, active means well fitted curve in the direction sought with a large enough effect; inconclusive means small, poorly fitted or top-dose-only effect, or another doubt; inactive means no such curve, though single readings can be large; an effect the other way counts as inactive or inconclusive.

O=[N+]([O-])c1cc(S(=O)(=O)NC2=NCCCCC2)ccc1NCC1CCCCC1	TDP1 cell CPT 16.4µM, TGFb inhibitor inconclusive, S-ASM inh inconclusive, TDP1 cell noCPT inconclusive
O=C(Nc1ccccc1)c1ccc(NCc2cccnc2)c(S(=O)(=O)N2CCOCC2)c1	TDP1 cell noCPT 15µM
COC(=O)N1C(=O)[C@@](c2ccccc2)(C(C)C)N1C(=O)OC	TDP1 cell CPT 16.4µM, IL1B secr inh inconclusive, TGFb inhibitor inconclusive, TDP1 cell noCPT inconclusive
COc1ccc(-c2nc(C)c(CCNC(=O)Cc3ccc(F)cc3)s2)cc1OC	none (no result: TDP1 cell CPT, IL1B secr inh, S-ASM inh, TDP1 cell noCPT)
Cc1cccc(OCCSc2nc3c([nH]2)c(=N)ncn3Cc2ccccc2)c1	TDP1 cell CPT 21µM, TGFb inhibitor inconclusive, TDP1 cell noCPT 16µM
COc1ccc(CN2CC(=O)N3[C@H]4c5ccccc5OC[C@@H]4[C@H](c4ccccc4)[C@]3(C)C2=O)cc1	TDP1 cell CPT inconclusive, TDP1 cell noCPT 16µM
Cc1ccccc1-n1nc(C)c2c(C(=O)NN)cc(-c3ccncc3)nc21	none
CCC(C)Sc1cccc(-c2nc3ccc(C)cn3c2NCc2ccccc2)c1 (stereo not given)	TDP1 cell CPT 16µM, IL1B secr inh -104!, TGFb inhibitor 10µM, TDP1 cell noCPT 21µM, HepG2 viability 11µM
Cc1ccc2c(c1)N(CC(=O)NCCCN1CCOCC1)C(=O)C(C(C)C)O2 (stereo not given)	none
COc1ccccc1Cn1c(/C=C/c2ccccc2)nc2ccccc21	TDP1 cell CPT inconclusive, IL1B secr inh -79.8, TGFb inhibitor inconclusive, TDP1 cell noCPT inconclusive
Cc1cc(NC(=O)C(C)SCC(=O)N(C)CC(=O)Nc2ccccc2Br)no1 (stereo not given)	none
O=C(C[N+]1(CC#Cc2ccccc2)CCOCC1)c1ccc(Cl)cc1	TDP1 cell CPT inconclusive, TDP1 cell noCPT inconclusive
CC(C)c1nn2c(=O)cc(COC(=O)c3cccs3)nc2s1	TGFb inhibitor inconclusive (no result: IL1B secr inh, S-ASM inh)
Cc1ccc(-c2cn3nc(N4CCCC(C(=O)NCc5ccc(F)cc5)C4)sc3n2)cc1 (stereo not given)	TDP1 cell CPT inconclusive, TDP1 cell noCPT inconclusive (no result: IL1B secr inh, S-ASM inh)
CCN1CCN(S(=O)(=O)c2ccc(Cl)c(C(=O)Nc3ccccc3N3CCOCC3)c2)CC1	TDP1 cell CPT inconclusive (no result: S-ASM inh)
COn1c(SCc2ccc(C)cc2C)nc2ccccc2c1=O	TDP1 cell CPT 21µM, TDP1 cell noCPT 18µM
COc1ccc(C[C@@H]2CN3C(=NC[C@@H]3C)N2CCNC(=O)c2ccc(C)c(Br)c2)cc1	TDP1 cell CPT 23µM, IL1B secr inh inconclusive, TDP1 cell noCPT 13µM
COc1ccc2c(-c3ccccc3)cc(SCC(N)=O)nc2c1	TDP1 cell noCPT 21µM
CC(=O)c1ccc(OCCCC(=O)Nc2cc(S(=O)(=O)N3CCCCC3)ccc2C)cc1	TDP1 cell CPT inconclusive, TDP1 cell noCPT 23µM
Cc1ccc(C(=O)Nc2cc(C(F)(F)F)ccc2N2CCCCC2)cc1[N+](=O)[O-]	TDP1 cell CPT 18µM, TDP1 cell noCPT 21µM
CCOC(=O)c1c(C)nc2sc3c(c2c1-c1ccc(OC)cc1)NC(c1ccc(OC)cc1)NC3=O (stereo not given)	TDP1 cell CPT inconclusive, TDP1 cell noCPT 13µM
CS(=O)(=O)c1cccc(NC(=O)C2CCCN2S(=O)(=O)c2ccc(F)cc2)c1 (stereo not given)	none
COc1ccc(CCNC(=O)C/C(C)=N/NC(=O)C(c2ccccc2)c2ccccc2)cc1OC	none (no result: IL1B secr inh)
C[C@@H]1CN=C2N(CCNC(=O)CCC3CCCCC3)[C@H](Cc3ccc(O)cc3)CN21	TDP1 cell CPT 13µM, TDP1 cell noCPT 16µM
Cc1cc(C(=O)CN2C(=O)C(=O)N(Cc3ccco3)C2=O)c(C)n1CCc1ccccc1	TDP1 cell CPT 23.1µM, TGFb inhibitor inconclusive, TDP1 cell noCPT 18.4µM
CC(C)(C)c1ccc(OCc2ccc(C(=O)NCc3cccnc3)o2)cc1	TDP1 cell CPT 21µM, TDP1 cell noCPT 8.2µM
Cc1cc(C(=O)NCCC2=CCCCC2)ccc1[N+](=O)[O-]	none
COc1cc(NC(=O)c2cccc3c2C(=O)N(Cc2cccnc2)C3)cc(OC)c1OC	TDP1 cell CPT inconclusive, IL1B secr inh -56, TDP1 cell noCPT inconclusive
COCC1CCN(C(=O)c2ccc3oc(Cc4ccc(Cl)cc4)nc3c2)C1 (stereo not given)	TDP1 cell CPT inconclusive, IL1B secr inh inconclusive, TDP1 cell noCPT inconclusive
COc1ccc(CN2C(=O)C(CC(=O)NC3CC3)CC(C(=O)N3CCOCC3)=C2C)cc1 (stereo not given)	TDP1 cell noCPT inconclusive (no result: S-ASM inh)
CCOC(=O)C1CCN(C(=O)c2ccc(OCC(=O)Nc3cccc(C(F)(F)F)c3)cc2)CC1	TDP1 cell CPT inconclusive, TDP1 cell noCPT inconclusive
O=C(c1cc(=O)c2ccccc2o1)N1CCN(c2cccc(Cl)c2)CC1	TDP1 cell CPT inconclusive, TDP1 cell noCPT inconclusive
OCC(O)C1OC(Nc2ccc(Cl)cc2)C(O)C1O (stereo not given)	none
CCN(Cc1ccccc1)S(=O)(=O)c1ccc(C(=O)Nc2nnc(C3CC3)o2)cc1	TDP1 cell CPT inconclusive, TDP1 cell noCPT 16µM
Cc1cc(C)c2[nH]c(=O)c(CN(Cc3cccs3)C(=S)NCc3ccco3)cc2c1	TDP1 cell CPT 13µM, TDP1 cell noCPT 10.3µM
O=C(c1ccco1)N1N=C(C2CCCCC2)CC1(O)C(F)(F)F (stereo not given)	TGFb inhibitor inconclusive
O=C(NCC(c1ccco1)N1CCN(c2ccccc2)CC1)C1CCCCC1 (stereo not given)	TDP1 cell CPT inconclusive, TDP1 cell noCPT 23µM (no result: S-ASM inh)
COc1ccc(C(=O)NCCc2sc(-c3ccc(F)cc3)nc2C)cc1OC	TDP1 cell CPT inconclusive, TGFb inhibitor inconclusive, TDP1 cell noCPT 15µM (no result: IL1B secr inh, S-ASM inh)
CCCCCCC(=O)N(O)C1CC(=O)N(c2ccc(Br)cc2)C1=O (stereo not given)	TDP1 cell CPT 21µM, IL1B secr inh -82, TGFb inhibitor inconclusive, TDP1 cell noCPT 18µM
CCC1(c2ccccc2)NC(=O)N(CC(=O)NC2CCCC2)C1=O (stereo not given)	none
CC(C)CCNC(=O)CN(Cc1ccco1)C(=O)CCC(=O)Nc1nccs1	none
N#Cc1ccsc1NC(=O)c1ccc(Cl)c([N+](=O)[O-])c1	TDP1 cell CPT 2.91µM, IL1B secr inh inconclusive, TGFb inhibitor 7.08µM, TDP1 cell noCPT 2.31µM
CCOC(=O)c1ccccc1NC(=O)c1ccc(Cl)c(S(=O)(=O)N2CCOCC2)c1	TDP1 cell CPT inconclusive, TDP1 cell noCPT 16µM
O=C1CC(N(O)c2ccccc2)C(=O)N1c1ccc(Cl)c(Cl)c1 (stereo not given)	TDP1 cell CPT inconclusive, TDP1 cell noCPT inconclusive
Cc1ccccc1/C(N)=N/OC(=O)N1c2ccccc2Sc2ccccc21	TDP1 cell CPT 11µM, TDP1 cell noCPT 13µM
CCC1(C)Cc2ccccc2-c2nc(NCCO)n(-c3ccccc3)c(=O)c21 (stereo not given)	TDP1 cell CPT 4.1µM, TDP1 cell noCPT 4.6µM
COc1ccc(CN2C(=O)C(CC(=O)NCCc3ccccn3)CC(C(=O)N(C(C)C)C(C)C)=C2C)cc1 (stereo not given)	TDP1 cell CPT inconclusive, TDP1 cell noCPT inconclusive (no result: S-ASM inh)

Source: PubChem (National Center for Advancing Translational Sciences (NCATS))
